Bioassay records from PubChem.
Vaccinia Venus: inhibitors of vaccinia virus (Venus reporter); Vaccinia virus Venus reporter expression, fluorescence; Potency, µM (series often up to 36.5 µM), actives largely listed as inhibitors; actives 0.46% (n = 330,000); AID 720580; calls by dose curve; tested in A549 cells; further: nearly all actives have a fitted effect of over 30% in size
Sm TGR block: inhibitors of Schistosoma mansoni thioredoxin glutathione reductase; purified TGR, DTNB reduction, TNB absorbance 405 nm; Potency, µM (top dose mostly 114 µM), most hits filed as inhibitors; Q962Y6; AID 485364; actives 3% (n = 360,000); further: nearly all actives have a fitted effect of over 60% in size
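Kinetic colorimetric format: TGR-catalysed, NADPH-driven DTNB reduction monitored via TNB absorbance. Enzyme dispensed at 20 nM; compound exposure 15 min at room temperature before reaction start.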
FMDV antiviral: foot and mouth disease virus antiviral activity | FMDV antiviral cell-based qHTS | Potency, µM (series often up to 57.9 µM), most hits filed as inhibitors | actives 1.2% (n = 410,000); calls by dose curve; tested in HEK293T cells; further: read-out not given here; nearly all actives have a fitted effect of over 45% in size
HCV inh: inhibitors of hepatitis C virus infection. Potency, µM (doses to about 41.8 µM), most hits filed as inhibitors. actives 3.4% (n = 340,000). Huh7.5.1 HCVcc-Cre infection, luciferase reporter, 44 h. AID 651820
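Whole-lifecycle infectious HCVcc-Cre system; cells 1,000/well, compound then virus (~0.5 moi) added 4 h after plating, 44 h culture. Luciferase read 15 sec following 15 min substrate incubation, room temp.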
HCMV antiviral: blocks human cytomegalovirus replication; HFF cells, HCMV-luciferase reporter, 72 h; stronger effect = lower value; activity change, negative = inhibition, % at 57.5 µM; actives 4.5% (n = 410,000); in the data active means activity change below about -60%; inconclusive means no clear call, values can overlap the other calls; inactive means above about -39%
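Screen run at 2 compound doses on HFFs infected with reporter HCMV, MOI 1 PFU/cell. Luciferase activity from cell lysates at 72 h post infection gave inhibition relative to buffer-only and Salinomycin wells.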
VACV mCherry inh: inhibitors of vaccinia virus infection (mCherry reporter signal). Vaccinia virus mCherry reporter infection, fluorescence. actives 0.63% (n = 310,000). Potency, µM (series often up to 36.5 µM), usual class: inhibitors; calls by dose curve; tested in A549 cells; further: nearly all actives have a fitted effect of over 35% in size
Of the large screens only hits and unclear results are named; the others gave an inactive call. A selection: hits, their analogues and other compounds. The true share with any hit is near 9.3%. Unless noted, the call rests on the fitted dose curve; in most records, active means well fitted curve in the direction sought with a large enough effect; inconclusive means small, poorly fitted or top-dose-only effect, or another doubt; inactive means no such curve, though single readings can be large; an effect the other way counts as inactive or inconclusive.

COc1ccc(C(=O)NCCSc2ccccn2)cc1	FMDV antiviral inconclusive (no result: VACV mCherry inh)
Cc1nc(-c2ccc(NC(=O)/C=C\C(=O)O)cc2)cs1	HCMV antiviral -81
O=C(OCC1CCCN2CCCCC12)c1ccc2c(c1)OCO2 (configuration not stated)	none (no result: FMDV antiviral)
COc1ccc(C(=O)NCCS(=O)(=O)NCc2ccco2)cc1	Sm TGR block 45µM
CCOC(=O)CSc1nnc(CSc2nc(C)cc(C)n2)n1Cc1ccco1	Sm TGR block 45µM
Cc1nn2c(C)c(C(=O)N3CCN(c4ccccc4F)CC3)cnc2c1-c1ccc(F)cc1	none (no result: HCV inh)
O=c1c2ccccc2nc(/C=C/c2ccccc2F)n1-c1ccccc1O	FMDV antiviral inconclusive, HCMV antiviral -92 (no result: Vaccinia Venus, VACV mCherry inh)
O=C(Nc1ccc(S(=O)(=O)N2CCOCC2)cc1)c1cc(S(=O)(=O)N2CCOCC2)ccc1Cl	HCV inh inconclusive
COc1cc2c(ccc3c4cc(OC)c(OC)cc4c[n+](C)c23)cc1O	HCV inh inconclusive, HCMV antiviral -100 (no result: Sm TGR block)
CCCCc1nc2ccccc2c(=O)n1-c1ccc(Cl)cc1[N+](=O)[O-]	HCMV antiviral -62 (no result: Vaccinia Venus, VACV mCherry inh)
Cc1ccc(Nc2ncnc3c2cnn3C)cc1	none (no result: Sm TGR block)
O=C1c2ccccc2C(=O)c2c1cccc2N1CCOCC1	HCV inh 22µM
N#CC(C#N)=C(C#N)c1ccc(Nc2ccccc2)cc1	Sm TGR block 2.8µM, FMDV antiviral inconclusive
CC1=CS(=O)(=O)CC1Sc1nc2ccccc2[nH]1 (configuration not stated)	none (no result: FMDV antiviral)
NC(=O)C1CCN(CC(=O)Nc2ccccc2Sc2ccccc2)CC1	none
Cc1sc2nc(CSCC(=O)Nc3ccc(N4CCOCC4)cc3)[nH]c(=O)c2c1C	HCMV antiviral inconclusive
O=C(Nc1ccc(Cl)cc1)Nc1ccc(S(=O)(=O)Nc2ncccn2)cc1	HCMV antiviral inconclusive (no result: Vaccinia Venus, VACV mCherry inh)
COc1cccc(CNC(=O)C2CCN(S(=O)(=O)c3ccc4c(c3)NC(=O)C(C)S4)CC2)c1 (configuration not stated)	HCV inh inconclusive
CCOC(=O)c1c(C)c(C)n(Cc2ccc(OC)c(OC)c2)c1C	FMDV antiviral inconclusive, HCV inh inconclusive, HCMV antiviral inconclusive
OCCC1CN(Cc2cnc(N3CCCC3)s2)CCN1C1CCCC1 (configuration not stated)	VACV mCherry inh inconclusive
COc1cc2c[n+](C)c3c4ccccc4ccc3c2cc1OC	HCMV antiviral -82 (no result: Sm TGR block)
CCCCOc1ccc(C(O)(CC)CCN2CCOCC2)cc1 (configuration not stated)	Sm TGR block 20µM (no result: FMDV antiviral)
C=CCN1C(=O)/C(=C\c2ccc(N3CCOCC3)o2)C(=O)NC1=S	Sm TGR block 50µM
N#Cc1ccc2c(c1)C[C@]1(c3ccsc3)Oc3c(c(=O)oc4ccccc34)C2O1	Sm TGR block 7.1µM (no result: Vaccinia Venus, FMDV antiviral, HCV inh, HCMV antiviral, VACV mCherry inh)
Cc1cc(O)c2c(c1)OC(C)(C)C1=C2CC(C)CC1 (configuration not stated)	HCV inh 13µM, HCMV antiviral inconclusive (no result: Vaccinia Venus, VACV mCherry inh)
O=C1NC(=S)S/C1=C/c1ccc(N2CCOCC2)o1	Sm TGR block 3.5µM, FMDV antiviral inconclusive, HCV inh inconclusive (no result: HCMV antiviral)
COC(=O)C1=C(O)/C(=C\c2ccc(CNC(=O)C(=O)Nc3ccc(C)cc3)o2)N=C1C	Sm TGR block 18µM (no result: VACV mCherry inh)
Cc1ccc(NC(=O)c2ccc3c(c2)[nH]c(=O)n3C(C)C)cc1	FMDV antiviral inconclusive, HCV inh inconclusive
CCCNC(=O)c1ccc(-c2nc(CS(=O)(=O)c3ccc(C)cc3)c(C)o2)cc1	Sm TGR block 39.8µM (no result: HCV inh)
Cc1ccc(Cn2nnc3c(=O)n(CC(=O)N4CCN(c5ccccc5)CC4)cnc32)cc1	HCMV antiviral -65 (no result: FMDV antiviral)
O=C1c2cc(Br)ccc2N(Cc2ccc(Br)cc2)S(=O)(=O)C1c1cc(Cl)c(Cl)cc1[N+](=O)[O-] (configuration not stated)	none (no result: Sm TGR block, HCMV antiviral)
COCCn1c(N)c(C(=O)NCc2cccs2)c2nc3ccccc3nc21	HCV inh inconclusive, HCMV antiviral inconclusive (no result: Vaccinia Venus, VACV mCherry inh)
CN1Cc2ccccc2-n2nncc2C1	none (no result: Sm TGR block)
O=C(O)CSc1ncnc2scc(-c3ccccc3)c12	none
CC(Cl)C(=O)Nc1ncc(C(F)(F)F)cc1Cl (configuration not stated)	none
CN1C(=O)/C(=C/c2ccc(N3CCCCCC3)o2)C(=O)NC1=S	Sm TGR block 40µM (no result: Vaccinia Venus, VACV mCherry inh)
CCCCC(O)(CCN1CCOCC1)c1ccc(Cl)cc1 (configuration not stated)	Sm TGR block 35.5µM (no result: Vaccinia Venus, VACV mCherry inh)
Cc1ccc(C(=O)N2CCN(S(=O)(=O)c3ccccc3C#N)CC2)cc1S(=O)(=O)N1CCOCC1	none (no result: Vaccinia Venus, VACV mCherry inh)
Cc1ccc(N2CC(NC(=O)c3ccccc3Br)CC2=O)cc1 (configuration not stated)	none (no result: HCV inh)
CCn1nc(-c2ccccc2)nc2c(=O)n(C)c(=O)nc1-2	Vaccinia Venus 2.2µM, Sm TGR block inconclusive, FMDV antiviral 1.8µM, HCV inh 2.8µM, VACV mCherry inh 2.5µM (no result: HCMV antiviral)
CC[N+]1(CC)CC2=Cc3c(ccc4ccccc34)CC2C1 (configuration not stated)	none
COC(=O)C1=C(C)N(Cc2ccc(C(F)(F)F)cc2)C(=NCc2ccccc2)NC1c1ccccc1 (configuration not stated)	HCMV antiviral -92 (no result: Vaccinia Venus, Sm TGR block, FMDV antiviral, HCV inh, VACV mCherry inh)
O=C1CC2OCC=C3CN4CC[C@@]56c7ccccc7N1C5C2C3CC46 (some centres not stated)	none (no result: Sm TGR block, HCV inh, HCMV antiviral)
CC(=O)c1c(C)[nH]c(C(=O)Nc2ccc(C)c(S(=O)(=O)Nc3ccc(C)cc3C)c2)c1C	HCV inh 25µM
CC1CCN(C(=O)COC(=O)C2CCN(S(=O)(=O)c3ccc4c(c3)OCCO4)CC2)CC1	none
Nc1ccc2c3c(ccc([N+](=O)[O-])c13)CC2	HCMV antiviral -69.3 (no result: Sm TGR block, HCV inh)
CCOc1ccccc1CN1CCNC(=O)C1CC(=O)N(C)CCC1CCOCC1 (configuration not stated)	Sm TGR block inconclusive
COc1cccc(CN2CCNC(=O)C2CC(=O)NCCN2CCOCC2)c1OC (configuration not stated)	none
Cc1nn(Cc2ccccc2)c(Cl)c1C(=O)NC1CCCc2ccccc21 (configuration not stated)	FMDV antiviral inconclusive, HCV inh 35µM (no result: Vaccinia Venus, VACV mCherry inh)
COc1ccc(-c2cc(C(=O)O)n(Cc3ccccc3)n2)cc1	none (no result: HCV inh)
O=C(COc1ccc(S(=O)(=O)N2CCOCC2)cc1)Nc1ccccc1Cl	none
Cc1ccc(C)c(N=Nc2nc3ccccc3n2C)c1	HCV inh 14.1µM, HCMV antiviral inconclusive (no result: FMDV antiviral)
Cc1cc(OCC(=O)NC2CC(C)(C)NC(C)(C)C2)c2c(C)cc(=O)oc2c1	none
CSc1ccc(C(=O)C2CCCN(C(=O)c3cc4cc(F)ccc4[nH]3)C2)cc1 (configuration not stated)	HCV inh inconclusive
Cn1ncc([N+](=O)[O-])c1C(=O)Nc1nccs1	HCMV antiviral -64
